# Hit rate of the full screen: of about 1,100 compounds, about 350 (32%) were called active. How the calls were made is not given here. Only a sample is shown. Entries that show only a call come without a potency. Potency and affinity values are given separately.
# Test: viability loss in CEM21 cells – cell-based, CellTiter-Glo luminescence, cherry-picked, cytotoxicity control for viral fusion inhibitor project, dose response (AID 652042)
# Conditions: CellTiter-Glo ATP luminescence, 24 h; series mostly up to 35 µM
row,SMILES,"activity change, negative = cytotoxicity"
1,CC(C)(C)c1ccc(-n2ncc3c2CCCC3NC(=O)CN2CCCC2=O)cc1 (stereo not given),inactive
2,Cc1cc(C(=O)NC2CCCc3c2cnn3-c2ccc(C(C)(C)C)cc2)nn1C (stereo not given),inactive
3,CCC12CN(S(=O)(=O)c3ccc(C)cc3)CC(CC)(CN(S(=O)(=O)c3ccc(C)cc3)C1)C2=O,inactive
4,O=C(C[C@@H]1C/C=C/CC[C@@H](Cc2ccc(F)cc2)C(=O)O[C@H](c2ccccc2)CNC1=O)NCCO,inactive
5,CC[C@@]12C(=O)N(c3ccc(C)cc3)C(=O)N1[C@H](c1ccc(OC)cc1)[C@@H]1C(=O)N(C(C)(C)C)C(=O)[C@@H]12,inactive
6,O=C(c1ccc2ncsc2c1)N1CCN(c2nc3ccccc3s2)CC1,inactive
7,Cc1cc(CSc2ccccc2)ccc1NC(=O)c1ccc(CN2CCOCC2)cc1,inactive
8,CCCOc1ccc2ccccc2c1/C=N/n1cnnc1,inactive
9,COC(=O)C[C@H]1C=C[C@H](NC(=O)c2ccccn2)[C@@H](CO)O1,inactive
10,CS(=O)(=O)N1CCN(c2ccccc2NC(=O)C(c2ccccc2)c2ccccc2)CC1,inactive
11,C[C@@H]1CNC(=O)c2c(C(=O)N3CCN(c4ccccc4)CC3)ncn21,inactive
12,O=C(N(Cc1ccccc1)c1ccccn1)C12CC3CC(CC(C3)C1)C2,inactive
13,CCNC1CCC(Nc2ccnc3cc(Cl)ccc23)CC1 (stereo not given),inactive
14,O=C(Nc1cccc(F)c1)c1cc(S(=O)(=O)N2CCC(C(=O)O)CC2)ccc1F,inactive
15,CC(C)OCCCn1c(=S)[nH]c2ccc(N3CCOCC3)cc2c1=O,inactive
16,Cc1ccc(C(=O)CN2C(=O)c3ccccc3S2(=O)=O)cc1,inactive
17,O=C(Nc1ccccc1N1CCN(C(=O)c2ccccc2)CC1)c1ccc(Br)o1,inactive
18,O=C(c1ccc(S(=O)(=O)Nc2ccc(F)cc2)cc1)N1CCN(C(=O)c2ccco2)CC1,inactive
19,CCOC(=O)c1cccc(NS(=O)(=O)c2ccc(NC(C)=O)cc2)c1,inactive
20,COc1cc2c(c(OCC(=O)NC(C)C)c1)C(=O)O[C@@H](C)CCCC(=O)CCCCC2,inactive
21,Nc1c(Cl)cc2c(c1Oc1ccccc1)C(=O)c1ccccc1C2=O,inactive
22,CN(Cc1cccs1)c1ncnc2sccc12,inactive
23,C[C@@H]1CN([C@H](C)CO)C(=O)c2cccc(NC(=O)c3ccncc3)c2O[C@H]1CN(C)CC1CCCCC1,inactive

row,SMILES,"activity change, negative = cytotoxicity"
1,C[C@@H]1CN([C@H](C)CO)C(=O)c2cccc(NC(=O)c3ccncc3)c2O[C@@H]1CN(C)Cc1ccc(C(=O)O)cc1,inactive
2,C[C@@H]1CN([C@H](C)CO)C(=O)c2cccc(NC(=O)C3CCCCC3)c2O[C@H]1CN(C)Cc1ccccc1,inactive
3,C[C@H]1CN([C@@H](C)CO)C(=O)c2cccc(NC(=O)c3ccncc3)c2O[C@@H]1CN(C)C(=O)Nc1cccc2ccccc12,inactive
4,CC(C)(C)c1ccc(-c2noc(CCC(N)=O)n2)cc1,inactive
5,CCOc1ccc(N(CC(=O)NCCSCc2ccc(Cl)cc2)S(C)(=O)=O)cc1,inactive
6,CCCN(CC(=O)Nc1ccccc1OC)C(=O)c1cccc(S(=O)(=O)NCc2ccccc2)c1,inactive
7,COc1ccc(Cl)cc1NC(=O)CN(C1CCCCC1)S(C)(=O)=O,inactive
8,Cc1n[nH]c(C)c1S(=O)(=O)N(CC(=O)NC1CCCC1)c1ccc(C(C)C)cc1,inactive
9,C#CCn1c(=O)c2c(ncn2C)n(C)c1=O,inactive
10,C=C1CCN([C@H](C(=O)OCc2cccc(C)c2)C(C)C)S(=O)(=O)c2ccccc21,inactive
11,CCN1C(=O)[C@H]2[C@H]3CN=C(SCc4ccc(Cl)cc4)N3[C@@](CC)(C(=O)OC)[C@H]2C1=O,inactive
12,O=C(Nc1cc(Cl)cc(Cl)c1)C(c1ccccc1)N1CCCCC1 (stereo not given),inactive
13,Cc1onc(-c2ccccc2)c1C(=O)OCCOc1cccc(Cl)c1,inactive
14,CCn1c(C)cc(C(=O)CN2C(=O)c3ccccc3S2(=O)=O)c1C,inactive
15,O=C(Nc1cc2c3c(c1)CC(=O)N3CCC2)c1ccc(Cl)cc1,inactive
16,O=C(NCCCc1nc2ccccc2[nH]1)c1ccco1,inactive
17,CN(c1ccccc1)S(=O)(=O)c1ccc(Cl)c(C(=O)Nc2nc3ccccc3[nH]2)c1,inactive
18,CCNC(=O)C[C@H]1CC[C@@H]2[C@@H](COc3ccc(NC(=O)Nc4cccc(OC)c4)cc3C(=O)N2C)O1,inactive
19,Cc1[nH]c2ccccc2c1/C=N\NC(=O)c1ccccc1Cl,inactive
20,CCOc1cccc(N(C(=O)Cc2cccs2)C(C(=O)NC2CCCCC2)c2cccn2C)c1 (stereo not given),inactive
21,COc1cccc(-c2noc(C3CCCN(S(=O)(=O)c4cccc(Cl)c4C)C3)n2)c1 (stereo not given),inactive
22,Cc1ccc2c(c1)C(=C(C#N)C#N)CCN2,inactive
23,COc1ccc(C(=O)CN2C(=O)c3ccccc3S2(=O)=O)cc1,inactive

row,SMILES,"activity change, negative = cytotoxicity"
1,COc1cc(/C=N/NS(=O)(=O)c2ccc(C)cc2)ccc1OCc1cccc(C(=O)O)c1,inactive
2,COC(=O)C1(C(=O)OC)C[C@H](c2ccc(OC)cc2)N(Cc2ccccc2OC)[C@@H]1c1ccccc1,inactive
3,CCOc1ccccc1CNc1ncnc2ccc(-c3c(C)noc3C)cc12,inactive
4,CCCCn1c(CN(C)Cc2ccccc2)nc2c1c(=O)n(C)c(=O)n2C,inactive
5,CCCNC(=O)C[C@H]1C[C@H]2c3cc(NC(=O)CN(C)C)ccc3O[C@H]2[C@@H](CO)O1,inactive
6,CC[C@@]1(C(=O)OC)N[C@H](CN(C)C(=O)Nc2ccc(C(F)(F)F)cc2)[C@@H]2C(=O)N(Cc3ccccc3)C(=O)[C@@H]21,inactive
7,COC(=O)[C@]12CCCCC=C1N(Cc1ccco1)C(=O)[C@H](CC(=O)NCCc1ccccc1OC)C2,inactive
8,Cn1c(=O)oc2cc(S(=O)(=O)NCc3ccncc3)ccc21,inactive
9,OCCN1CCN(C(=S)c2ccc(-c3ccccc3)cc2)CC1,inactive
10,CC1CCCN(C(=O)c2ccc(S(=O)(=O)N3CCC(c4nc5ccccc5s4)CC3)cc2)C1 (stereo not given),inactive
11,Cn1c(C(=O)N2CCN(c3nc4ccccc4s3)CC2)cc2sccc21,inactive
12,Cn1cc(S(=O)(=O)N2CCOCC2)cc1C(=O)Nc1cccc(Cl)c1,inactive
13,CN(CC(=O)NCCc1ccc(S(N)(=O)=O)cc1)CC(=O)Nc1ccc(Cl)c(C(F)(F)F)c1,inactive
14,CCN(C[C@H]1N[C@@](C)(C(=O)OC)[C@H]2C(=O)N(Cc3ccccc3)C(=O)[C@@H]12)C(=O)Nc1ccccc1,inactive
15,CCc1cc2c(NCc3ccco3)ncnc2s1,inactive
16,Nc1nc2c(ncn2[C@@H]2O[C@H](C(=O)NCC(c3ccccc3)c3ccccc3)[C@@H](O)[C@H]2O)c(=O)[nH]1,inactive
17,Nc1ncn([C@H]2C[C@H](O)[C@@H](CO)O2)c(=O)n1,inactive
18,COc1ccccc1-c1c(-c2ccc(O)cc2O)n[nH]c1C(F)(F)F,inactive
19,C=C1CCN([C@H](C(=O)OCc2ccc(C)cc2)C(C)C)S(=O)(=O)c2ccccc21,inactive
20,COC(=O)[C@]1(C)N[C@H](CN(C)S(=O)(=O)c2ccc(-c3ccccc3)cc2)[C@@H]2C(=O)N(Cc3ccccc3)C(=O)[C@@H]21,inactive
21,O=C(NCc1ccco1)c1ccc(Cn2c(=O)c3ccccc3n(Cc3ccc(Cl)cc3)c2=O)cc1,inactive
22,COc1ccc(CCN(Cc2cccs2)S(=O)(=O)c2ccc(-n3cnnn3)cc2)cc1OC,inactive
23,Nc1c(S(=O)(=O)c2cccs2)c2nc3ccccc3nc2n1CCc1ccccc1,inactive

row,SMILES,"activity change, negative = cytotoxicity"
1,CCOC(=O)[C@@H]1[C@H]2COc3ccc(Br)cc3[C@@H]2N2C(=O)N(c3cccc(F)c3)C(=O)[C@@]12C,inactive
2,Cn1c(=O)c2c(nc(Oc3ccc4ccccc4c3)n2C)n(C)c1=O,inactive
3,COc1ccc(/C=C/c2nc(S(=O)(=O)c3ccccc3)c(NCCCN(C)C)o2)cc1OC,inactive
4,COc1cc(/C=N/O)ccc1OCc1ccc(C(=O)O)cc1,inactive
5,O=C(Nc1cc(Cl)cc(Cl)c1)C1CCC(=O)N1Cc1ccccc1Cl (stereo not given),inactive
6,CCCNC(=O)N1[C@H](C#N)[C@H](c2ccc(-c3cccc(OC)c3)cc2)[C@@H]1CO,inactive
7,CN(C)C(=O)CCC(=O)N1CCCC(C(=O)c2ccc3c4c(cccc24)CC3)C1 (stereo not given),inactive
8,O=C(C[C@H]1C[C@H]2c3cc(NC(=O)NC4CCCC4)ccc3O[C@H]2[C@@H](CO)O1)NC1CCCCC1,inactive
9,COC(=O)[C@@]12CCCN1[C@H](c1ccc(-c3ccc(F)cc3)c(OC)c1)[C@H]1C(=O)N(C)C(=O)[C@H]12,inactive
10,O=C(c1ccccc1)N1CCN(c2ncnc3sc4c(c23)CCC4)CC1,inactive
11,CCN(Cc1nc2cc(Cl)ccc2c(=O)[nH]1)C(=O)c1cc(C2CC2)nn1-c1ccccc1,inactive
12,Cc1cc(C)c(CN2CCN(C(=O)Cn3cnc4c(NCc5ccccc5)ncnc43)CC2)c(C)c1,inactive
13,O=C(Cn1ncc2c(=O)oc3ccccc3c21)N1CCC(N2CCCCC2)CC1,inactive
14,CCOC(=O)C1CCN(C(=O)c2ccc3c(c2)C(=O)N(c2ccccc2C)C3=O)CC1,inactive
15,COc1ccccc1CN1C(=O)CN(C2CCCCCC2)C(=O)C1c1ccc(F)cc1 (stereo not given),inactive
16,COc1ccccc1[C@@H]1C(c2ccc(F)cc2)=NN(c2ccccc2)[C@H]1C(=O)N1CCOC1=O,inactive
17,CCN(C1CCCCC1)S(=O)(=O)c1ccc(S(=O)(=O)NCc2ccncc2)cc1,inactive
18,CC[C@@]12C(=O)N(c3ccccc3)C(=O)N1[C@H](c1ccc(OC)cc1)[C@@H]1C(=O)N(C(C)(C)C)C(=O)[C@@H]12,inactive
19,Cc1nc2sccn2c1-c1csc(NCc2ccccc2)n1,inactive
20,O=C(CN(Cc1ccccc1)S(=O)(=O)c1ccc(F)cc1)NCCC1=CCCCC1,inactive
21,O=C(CN(Cc1ccccc1F)S(=O)(=O)c1ccc(Cl)cc1)NCCC1=CCCCC1,inactive

# Source: PubChem BioAssay AID652042 (Broad Institute, 2013)
